From PubChem BioAssay AID1671448 (Corson Lab, School of Medicine, Indiana University, 2021)
In all, about 20,000 compounds went through this assay and about 660 (3.3%) were called active.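 Rule for the calls: active = enzyme reaction rate more than 3 SD below the solvent-only control wells on the same plate; inactive = the rest.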 Only a selection was taken, and actives are over-represented in it overall.

Each molecule was assayed against Ferrochelatase, mitochondrial (Homo sapiens) (UniProt P22830) (assay: FECH heme synthesis enzyme blockers – biochemical, purified FECH, Ni-mesoporphyrin absorbance, primary screen (AID 1671448)). Details: Ni-mesoporphyrin absorbance 550 nm, screened at 10 µM (by protocol).
Ferrochelatase, mitochondrial (Homo sapiens), sequence (P22830 whole entry, looked up): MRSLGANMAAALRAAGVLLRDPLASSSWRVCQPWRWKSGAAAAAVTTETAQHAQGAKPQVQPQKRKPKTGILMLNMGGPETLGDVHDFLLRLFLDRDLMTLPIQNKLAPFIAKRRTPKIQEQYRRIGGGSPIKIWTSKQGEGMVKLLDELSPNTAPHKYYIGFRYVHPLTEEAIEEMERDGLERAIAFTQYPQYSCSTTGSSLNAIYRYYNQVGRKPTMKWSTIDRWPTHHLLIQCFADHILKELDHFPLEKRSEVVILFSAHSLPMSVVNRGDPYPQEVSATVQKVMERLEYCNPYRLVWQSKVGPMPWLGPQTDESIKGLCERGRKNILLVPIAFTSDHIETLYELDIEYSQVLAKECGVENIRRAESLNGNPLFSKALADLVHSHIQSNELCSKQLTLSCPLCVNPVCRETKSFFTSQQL

SMILES | outcome
Cc1nnc(SCC(=O)N2CCC(C(O)C(C)C)CC2)s1 (configuration not stated) | inactive
c1ccc(-c2ccc(-c3nccn3CCN3CCOCC3)s2)cc1 | inactive
Cc1cc(Sc2ccc(NC(=O)Nc3ccc(F)c(Cl)c3)cc2)n2ncnc2n1 | inactive
Nc1ccc(S(=O)(=O)Nc2cccc(Cl)c2)cc1S(N)(=O)=O | active
COc1ccc(CNc2nc3nc(CNc4ccc(C)cc4)cc(=O)n3[nH]2)cc1 | inactive
Cn1c(=O)n(CC(=O)N2CCOCC2)c(=O)c2cnc(-c3ccccc3)nc21 | active
C=CCOc1c(Cl)cc(C(=O)NCCc2cnc[nH]2)cc1Cl | inactive
Cc1ccc(C2=CC(c3ccc(F)cc3)n3nc(NC(=O)CC(C)C)nc3N2)cc1 (configuration not stated) | inactive
COc1cccc2c1OCC(CN1CCC(O)(c3ccc(C)cn3)CC1)=C2 | inactive
CCOc1ccc(-c2nc(Cn3c(=O)c4cnc(-c5ccc(OC)cc5)nc4n(C)c3=O)c(C)o2)cc1 | inactive
CC(c1cccs1)N(C)Cc1cnc(-c2ccco2)nc1 (configuration not stated) | inactive
O=S(=O)(NCCCc1nc2ccccc2o1)NCc1ccccc1 | inactive
Cc1ccc(CSc2ncc(Cl)c(C(=O)Nc3ccc(S(N)(=O)=O)cc3)n2)cc1 | inactive
CC(C)c1c(-c2ccccc2)ncn1CC(=O)N1CCNCC1 | inactive
CCc1c(C)nc2ncnn2c1Sc1ccc(NC(=O)CC(C)C)cc1 | inactive
COc1ccc(N2C(=O)CCS2(=O)=O)cc1S(=O)(=O)Nc1cc(Cl)ccc1C | inactive
COCc1nc2cccnc2n1C1CCN(S(=O)(=O)c2ccc(C)c(C)c2)CC1 | inactive
O=C(CSc1nc(-c2ccco2)nc2cc(=O)[nH]n12)NCCCc1ccccc1 | inactive
CCCNC(=O)NCC1CCCN(Cc2ccco2)C1 (configuration not stated) | inactive
COc1cccc2c1OCCCN(C(=O)[C@@H]1Cc3ccccc3N1)C2 | inactive
CCN(CC)CCNc1nc(Nc2cccc(C)c2)c2cnn(-c3ccccc3)c2n1 | inactive
O=C(Nc1nc2n(n1)C(c1ccccc1)C=C(c1ccc(Cl)cc1)N2)c1ccc(F)cc1 (configuration not stated) | inactive
O=S(=O)(NCCn1c(-c2ccccc2)nc2cccnc21)c1ccc(C2CCCCC2)cc1 | inactive

SMILES | outcome
Cc1cc(C)n(CCNC(=O)c2cc(-c3ccccc3)n[nH]2)c(=O)n1 | inactive
C=CCn1c(=O)c2cnc(-c3ccc(OC)cc3)nc2n(C)c1=O | inactive
Cc1ccc2c(CC(=O)NCc3csc(C)n3)cc(=O)oc2c1 | inactive
Cc1cc(C)c(-c2c(-c3ccccc3)ncn2CCOCCO)c(C)c1 | inactive
CCc1c(C)nc2ncnn2c1Sc1ccc(NC(=O)Cc2cccs2)cc1 | inactive
Cc1ccsc1CN(C)C(=O)c1ccc(-c2ncn[nH]2)cc1 | inactive
COCCNC(=O)Cn1c(C(=O)OC)cc2ccsc21 | inactive
Cc1nc2nc(-c3ccccc3)nn2c(Sc2ccccc2NC(=O)c2ccc(Cl)cc2)c1C | inactive
CCc1ccc(NC(=O)CN2CCN(Cc3cccc(C)c3)S2(=O)=O)cc1 | active
Cc1cc(C)cc(C(=O)NCCn2c(-c3ccccc3)nc3cccnc32)c1 | inactive
O=C(NCc1ccccc1)c1nc[nH]c1C(=O)NCc1cccc(C(F)(F)F)c1 | active
COc1ccc(Nc2cc(C)nc(Nc3ccc(NC(=O)c4ccc(C)cc4)cc3)n2)cc1 | inactive
Cc1cccc(CN2CCCN(CC(=O)Nc3ccc(Cl)cc3)S2(=O)=O)c1 | inactive
COc1cccc(Cn2c(CNS(=O)(=O)c3cccc(Cl)c3)nc3cccnc32)c1 | inactive
CCc1nc2nc(C)[nH]n2c(=O)c1NC(=O)Nc1cccc(C(F)(F)F)c1 | inactive
Cc1cc(F)cc(-c2c(-c3ccccc3)ncn2CCN2CCC(O)CC2)c1 | active
CC(C)CCNC(=O)c1nc[nH]c1C(=O)NCC(C)(C)C | inactive
O=C(O)CSc1nnc(C2CCCNC2)n1-c1cccc(Cl)c1 (configuration not stated) | inactive
CCC1(CC)CN(C(=O)c2nnc(COC)o2)CCO1 | inactive
Cc1ccc(C2=CC(c3ccc(F)cc3)n3nc(NC(=O)c4cccs4)nc3N2)cc1 (configuration not stated) | inactive
CCc1cccc(NS(=O)(=O)c2ccc3c(c2)CCN3C(=O)CCC(=O)N2CCOCC2)c1 | inactive
COc1ccc(-c2cc3n(n2)CCC(=O)N3Cc2ccc(C(=O)NCCN3CCCC3)cc2)cc1 | inactive
COc1ccc(C(=O)N(Cc2nc3nc(C)cc(C)n3n2)c2ccc(F)cc2)cc1 | inactive

SMILES | outcome
COc1ccc(OC)c(Nc2nc(N(C)C)nc3c2cnn3-c2ccccc2)c1 | inactive
NC(=O)c1cccc(CC2CCN(C(=O)c3cnn4cccnc34)C2)c1 (configuration not stated) | inactive
Cc1ccccc1C(C(=O)N1CCCOCC1)N(C)C (configuration not stated) | inactive
CCOC(=O)c1cccc(Nc2cc(-c3ccc(C)cc3)nc(C)n2)c1 | inactive
COc1ccccc1NCc1nc2nc(C(C)C)cc(=O)n2[nH]1 | active
O=C(Nc1nc2n(n1)C(c1ccc(F)cc1)C=C(c1ccc(Cl)cc1)N2)c1cccnc1 (configuration not stated) | inactive
CCOc1cc(-c2c(-c3ccccc3)ncn2Cc2c(C)n[nH]c2C)ccc1OC | inactive
CCCn1ccnc1C1CC(=O)Nc2c1c(C(C)C)nn2-c1ccccc1 (configuration not stated) | inactive
Cc1ccc(-c2ccnc(-c3ccc(CCC(=O)O)cc3)n2)c(C)n1 | inactive
Cc1ccc(C2=CC(c3c(F)cccc3Cl)n3nc(NC(=O)c4ccco4)nc3N2)cc1 (configuration not stated) | inactive
Cc1cc(C)n(CCC(=O)N(Cc2ccccc2C)CC2CCCO2)c(=O)n1 (configuration not stated) | inactive
CCOC1CCN(Cc2cc3cc4c(cc3[nH]c2=O)CCC4)CC1 | inactive
O=C(c1csc(S(=O)(=O)NCc2ccc(F)cc2)c1)N1CCCC1 | inactive
CC(C)(C)CNC(=O)c1[nH]cnc1C(=O)NCC1CC1 | inactive
COc1ccc(CNC(=O)N2CCN(c3cc(-c4ccc(OC)cc4)ncn3)CC2)cc1 | inactive
CCC(=O)Nc1ccccc1-c1nnc(SC(CC)C(=O)Nc2ccc(OC)cc2)[nH]c1=O (configuration not stated) | inactive
CCN(CC)Cc1cnc2c(C(=O)N3CCC(Cn4cccn4)CC3)cnn2c1 | active
Cc1ccccc1CN1CCN(CC(=O)Nc2cccc(Cl)c2C)S1(=O)=O | active
CN1CCC(Cc2noc(CCc3nc4cccnc4n3C)n2)CC1 | inactive
Cc1cccc(NCc2cc(=O)n3[nH]c(-c4ccc(C(C)(C)C)cc4)nc3n2)c1 | inactive
CCc1c(C)nc2ncnn2c1Sc1ccc(NC(=O)Nc2cccc(C)c2C)cc1 | inactive
